Several values for one entry are separate records, joined by “and”; a condition that tells them apart may be missing. Identical values can stand only once. Activity calls are given as the source filed them.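 How the source made its calls, unless noted: active means compounds whose cell count with miR-34 switched on is under 0.7 times the count with it off; inactive means the rest.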
Columns and labels:
[1] = viability loss with induced miR-34 in A549 – imaging, A549 dox-inducible miR-34, nuclei and caspase counts, primary screen (AID 1347080); details: A549 miR-34 inducible, Hoechst nuclei count, 48 h; further: test concentration not given here
[2] = MELAS cybrid and Rieske KO viability enhancers – cell-based, MELAS cybrids, Rieske KO mouse fibroblasts, CellTiter-Glo, primary screen (AID 1508586;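 active means mean z-score across replicates of 1.96 or higher in either the MELAS or the Rieske mutant cell line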;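 further: test concentration not given here; z relative to plate mean and SD of compound and empty wells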); details: low glucose
[3] = galactose survival enhancers in mitochondrial complex I cybrids – cell-based, galactose medium, ATP luminescence, primary screen (AID 1645843;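 active means z-score of at least 1.8 in each of two replicates, scored against plate mean and spread of sample wells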;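 further: positive z means more ATP and so rescue of galactose-driven cybrid death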); details: complex I mutant cybrid cells, 72 h, stronger effect = higher value
[4] = stronger effect = lower value, cell number ratio, induced over uninduced
[5] = measured here: relative caspase fold change +Dox/-Dox
[6] = measured here: total cells with miR-34 induction, stronger effect = lower value
[7] = measured here: total cells without miR-34 induction
[8] = MELAS cybrid survival, CellTiter-Glo 48 h, stronger effect = higher value
[9] = Rieske KO mouse fibroblast survival, CellTiter-Glo 72 h

| Structure (SMILES) | fold change [1, 4] | fold change [1, 5] | cell count [1, 6] | cell count [1, 7] | z-score [2, 8] | z-score [2, 9] | z-score [3] |
| --- | --- | --- | --- | --- | --- | --- | --- |
| CCOC(=O)c1c(C)nn(-c2ccc(N)cc2)c1C | 0.897 (inactive) | 0.586 | 8580 | 9570 | -0.251 (inactive) | -0.884 | -0.7 (inactive) |
| O=C(O)CCCCCNC(=O)NC1CCCCC1 | 0.882 (inactive) | 0.38 | 9190 | 10400 | -0.568 (inactive) | 0.057 | 0.68 (inactive) |
| Cc1sc2ncnc(-c3cccc4cccnc34)c2c1C | 0.871 (inactive) | 1.66 | 8110 | 9310 | -0.544 (inactive) | -0.845 | 0.64 (inactive) |
| NC(=O)NC(Cc1ccccc1)C(=O)O (centres undefined) | 0.889 (inactive) | 0.725 | 8700 | 9790 | -0.32 (inactive) | -0.255 | 0.66 (inactive) |
| Cc1nc(NC(=O)NCc2cccc(C(F)(F)F)c2)nn1C | 0.922 (inactive) | 1.12 | 9110 | 9880 | 0.0413 (inactive) | 1.4 | 0.45 (inactive) |
| CNc1nc(-c2cccc(OC)c2)ncc1F | 0.868 (inactive) | 1.04 | 8700 | 10000 | 0.0888 (inactive) | -0.0676 | -0.485 (inactive) |
| Cc1cc(C(=O)N2CCc3[nH]nc(COc4ccccc4)c3C2)c(C)o1 | 0.899 (inactive) | 1.21 | 8460 | 9410 | -0.0896 (inactive) | -0.219 | -0.42 (inactive) |
| COc1ccc(CSc2nnc(-c3ccc4c(c3)OCO4)o2)cc1F | 0.89 (inactive) | 0.327 | 8570 | 9630 | 0.835 (inactive) | -0.403 | 1.06 (inactive) |
| CCc1nc(NC(=O)NCCc2nc(-c3ccc(C)cc3)no2)nn1C | 0.835 (inactive) | 1.88 | 7240 | 8670 | 1.58 (inactive) | -0.075 | 2.27 (active) |
| COc1cc(CC2COC(=O)C2Cc2ccc(O)c(OC)c2)ccc1O (centres undefined) | 0.888 (inactive) | 0.681 | 8440 | 9500 | -1.09 (inactive) | -0.0925 | -0.07 (inactive) |
| NS(=O)(=O)c1ccc(C(=O)NCc2ccccc2)cc1 | 0.871 (inactive) | 0.5 | 8310 | 9540 | 0.51 (inactive) | -0.575 | 0.795 (inactive) |
| COc1cccc2c(=O)n(C(C)Cn3cccn3)cnc12 (centres undefined) | 0.936 (inactive) | 1.36 | 9030 | 9650 | -0.113 (inactive) | -1.21 | -0.305 (inactive) |
| Cc1ccc2c(C(=O)N(C)C(C)C)cc(-c3cnc(C(C)C)nc3)nc2c1 | 0.942 (inactive) | 1.5 | 7480 | 7940 | 0.549 (inactive) | 0.778 | -0.485 (inactive) |
| O=C(NCc1ccccn1)c1ccc(Oc2ccccc2)cc1 | 0.933 (inactive) | 0.296 | 8650 | 9270 | 0.509 (inactive) | -0.417 | 0.08 (inactive) |
| Cc1cc(NC(=O)Cn2cc(-c3cccc4cccnc34)cn2)n(C)n1 | 0.876 (inactive) | 0.926 | 8830 | 10100 | -0.478 (inactive) | -0.249 | -0.585 (inactive) |
| O=C(O)CSc1nc(-c2cccc(Cl)c2)no1 | 0.912 (inactive) | 0.254 | 8810 | 9660 | 0.659 (inactive) | -0.279 | 0.49 (inactive) |
| O=C(Cc1noc2ccccc12)NCCOc1cccnc1 | 0.924 (inactive) | 1.95 | 9890 | 10700 | -0.132 (inactive) | -0.425 | -0.56 (inactive) |
| CCn1ncc(NC(=O)Cn2cc(-c3ncnc4ccsc34)cn2)n1 | 0.848 (inactive) | 1.75 | 8160 | 9620 | -0.432 (inactive) | -0.147 | -0.53 (inactive) |
| COc1ccc(S(=O)(=O)N2CCN(S(=O)(=O)c3ccc4c(c3)OCCO4)CC2)cc1 | 0.881 (inactive) | 0.373 | 8270 | 9390 | -0.316 (inactive) | -0.269 | 0.51 (inactive) |
| Cc1cccc(C)c1OCC(=O)O | 0.919 (inactive) | 0.272 | 8740 | 9510 | 0.26 (inactive) | 0.0496 | 0.75 (inactive) |
| CS(=O)(=O)Nc1ccc(C(=O)O)cc1 | 0.918 (inactive) | 0.714 | 8860 | 9650 | 0.13 (inactive) | -0.244 | 0.365 (inactive) |
| CC(C)c1nc(CN(C)C(=O)NC(C(=O)NC(Cc2ccccc2)CC(O)C(Cc2ccccc2)NC(=O)OCc2cncs2)C(C)C)cs1 (centres undefined) | 0.948 (inactive) and 0.95 (inactive) | 1.44 and 0.946 | 7230 and 6000 | 7630 and 6320 | -0.434 (inactive) | 0.643 | -0.03 (inactive) |
| CCCn1ncc(-c2ccnc(NC3CC(C)(C)NC(C)(C)C3)n2)c1C | 0.919 (inactive) | 0.965 | 8450 | 9200 | 0.278 (inactive) | 0.593 | 0.33 (inactive) |
| Cn1nc(-c2cccnc2)c2[nH]c(-c3ccc4c(c3)OCCO4)nc21 | 0.86 (inactive) | 1.08 | 5270 | 6130 | 12.6 (active) | 3.9 | 4.01 (active) |

| Structure (SMILES) | fold change [1, 4] | fold change [1, 5] | cell count [1, 6] | cell count [1, 7] | z-score [2, 8] | z-score [2, 9] | z-score [3] |
| --- | --- | --- | --- | --- | --- | --- | --- |
| Cc1nsc(NC(=O)N(C)Cc2cn[nH]c2-c2ccc(F)cc2)n1 | 0.916 (inactive) | 0.879 | 9230 | 10100 | 0.225 (inactive) | -0.278 | -0.49 (inactive) |
| COc1cc(N(C)CC2COc3ccccc3O2)nc(N)n1 (centres undefined) | 0.844 (inactive) | 2.02 | 3500 | 4140 | 0.477 (inactive) | -0.0472 | -0.58 (inactive) |
| CC(=O)NCCc1ccc(S(N)(=O)=O)cc1 | 0.918 (inactive) | 0.641 | 7840 | 8540 | 0.668 (inactive) | -0.256 | -0.065 (inactive) |
| O=C(O)COc1cccc2ccccc12 | 0.847 (inactive) | 0.59 | 7750 | 9150 | -0.276 (inactive) | 0.135 | 0.555 (inactive) |
| Cc1nsc(NC(=O)NC2Cc3ccccc3C2)n1 | 0.755 (inactive) | 2.05 | 7330 | 9710 | 0.128 (inactive) | -0.355 | 2.51 (active) |
| C=CCn1cc(-c2nc3c([nH]2)c(-c2cccnc2)nn3C)c(C)n1 | 0.874 (inactive) | 0.787 | 8680 | 9940 | -1.29 | 2.45 | -0.47 (inactive) |
| NC(=O)c1cncc(Br)c1 | 0.888 (inactive) | 0.503 | 8870 | 9990 | 0.375 (inactive) | -0.195 | 0.76 (inactive) |
| O=C(O)c1sccc1S(=O)(=O)Nc1ccc(Cl)cc1 | 0.887 (inactive) | 0.469 | 8810 | 9930 | -0.651 (inactive) | -0.438 | 0.48 (inactive) |
| O=S(=O)(Nc1cc(-c2cccs2)nn1-c1ccc(F)cc1)c1cccc(F)c1 | 0.903 (inactive) | 0.956 | 7390 | 8190 | 0.0617 (inactive) | 0.524 | -1.46 (inactive) |
| c1ccc(-c2ncc(-c3ccn[nH]3)s2)cc1 | 0.881 (inactive) | 0.808 | 8010 | 9090 | 2.65 (active) | -0.462 | -0.185 (inactive) |
| O=C(Nc1cccc(-c2nn[nH]n2)c1)c1cccc(F)c1 | 0.949 (inactive) | 0.795 | 8970 | 9450 | 1.21 (inactive) | -0.523 | 0.385 (inactive) |
| c1ccc2c(CCc3ccncc3)c[nH]c2c1 | 0.863 (inactive) | 0.826 | 7350 | 8520 | 1.96 (inactive) | -0.242 | -0.71 (inactive) |
| CN(C)C(=O)c1cc(-c2[nH]ncc2-c2ccccc2)c[nH]1 | 0.875 (inactive) | 0.578 | 7590 | 8680 | 1.27 (inactive) | 0.199 | -0.655 (inactive) |
| CN=C(NC)NCc1ccccc1 | 0.917 (inactive) | 0.571 | 9010 | 9830 | 0.186 (inactive) | -0.223 | 0.38 (inactive) |
| Cc1ccc(NS(=O)(=O)c2ccccc2)c(C(=O)O)c1 | 0.888 (inactive) | 0.521 | 8960 | 10100 | 0.391 (inactive) | -0.208 | 0.425 (inactive) |
| Cc1csc(CNc2nccc(-c3cn(C)nc3C)n2)n1 | 0.888 (inactive) | 0.815 | 8410 | 9480 | -0.307 (inactive) | 0.16 | -0.445 (inactive) |
| C=CCNC(=O)c1cccnc1-c1ccc(OC)c2ncccc12 | 0.914 (inactive) | 1.9 | 9130 | 9990 | -0.163 (inactive) | -0.219 | -0.545 (inactive) |
| COc1ccc(-c2ncnc3sc(C)c(C)c23)c2cccnc12 | 0.949 (inactive) | 0.85 | 7370 | 7760 | 0.0989 (inactive) | -0.295 | -0.525 (inactive) |
| COc1cccc(OC)c1-c1ccc(C(=O)Nc2cccnc2)o1 | 0.893 (inactive) | 2.2 | 7930 | 8880 | 0.0755 (inactive) | 0.502 | -0.555 (inactive) |
| O=C(Nc1n[nH]c(-c2ccccc2)n1)N1CCN(c2ccc(F)cc2)CC1 | 0.826 (inactive) | 1.21 | 6770 | 8190 | -0.373 | 4.03 | 0.11 (inactive) |
| O=C1CCNC(=O)N1 | 0.882 (inactive) | 0.303 | 8710 | 9870 | 0.298 (inactive) | 0.144 | 0.585 (inactive) |
| Cc1ccc(NC(=O)c2ccc3nccnc3c2)cn1 | 0.855 (inactive) | 1.41 | 8560 | 10000 | 0.00943 (inactive) | -0.47 | -0.48 (inactive) |
| CC1(C)CC(=O)c2sc(N3CCOCC3)nc2C1 | 0.909 (inactive) | 0.788 | 8160 | 8970 | 0.786 (inactive) | -0.0343 | 0.025 (inactive) |

From PubChem BioAssay
